D3 antag: blocks the human D3 dopamine receptor. P35462. D3R cells, DiscoveRx beta-arrestin luminescence, antagonist mode; hits give low values. max response, negative = inhibition, %. hit rate 2.5% among 360,000. AID 652054; in the data active means max response below about -50%; inconclusive means no clear call, values can overlap the other calls; further: on the % scale 0 is the no-effect control and ±100 the full control effect
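Cells expressing the human receptor were seeded at 1500 cells/well, incubated overnight at 37 degrees C in 5% CO2, then exposed to library compounds with dopamine controls for 90 minutes at 37 degrees C before luminescent detection.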
D3 ag: activates the human D3 dopamine receptor; D3R DiscoveRx beta-arrestin cells, luminescence, 90 min; max activation, %; hit rate 0.58% among 410,000; AID 652048; in the data active means max activation above about 30%; further: 0% is about no effect
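Agonist-mode cell screen: cells plated at 1500/well and incubated overnight at 37 °C, then exposed to library compounds for 90 min at 37 °C. Detection reagent was added for 30–60 min at room temperature, and luminescence was read.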
GLP-1R agonist: GLP-1 receptor (human) agonism | Potency, µM (titrated, usually from 45.6 µM), without a hit: at the top dose activation, hits mostly activators | hit rate 0.007% among 380,000 | P43220 | HEK293 GLP-1R CRE-luciferase, luminescence, 4-6 h; cells express a hypersensitive GLP-1R form; further: potency means the concentration at half of the fitted maximal effect; % of control where 0% means no effect
Target sequence (P43220 whole entry, looked up): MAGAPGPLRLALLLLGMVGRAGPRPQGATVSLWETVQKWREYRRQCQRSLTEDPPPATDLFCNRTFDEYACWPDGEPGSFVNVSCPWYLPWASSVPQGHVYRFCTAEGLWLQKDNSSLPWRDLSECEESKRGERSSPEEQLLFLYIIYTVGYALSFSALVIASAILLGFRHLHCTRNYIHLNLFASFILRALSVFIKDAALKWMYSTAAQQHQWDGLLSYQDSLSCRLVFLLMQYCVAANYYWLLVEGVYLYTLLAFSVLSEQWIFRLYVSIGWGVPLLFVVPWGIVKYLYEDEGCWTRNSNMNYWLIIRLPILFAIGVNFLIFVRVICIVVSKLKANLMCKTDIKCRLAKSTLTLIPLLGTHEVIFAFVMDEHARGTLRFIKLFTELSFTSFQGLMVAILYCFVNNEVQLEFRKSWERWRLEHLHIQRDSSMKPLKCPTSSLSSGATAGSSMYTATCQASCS
GLP-1R inv ag: GLP-1 receptor (human) inverse agonism; P43220; HEK293 GLP-1R CRE-luciferase, luminescence, 24 h; GLP-1R form is constitutively active; Potency, µM (titrated, usually from 38.3 µM), without a hit: at the top dose activity change, negative = inhibition, most hits filed as inhibitors; hit rate 1.6% among 410,000; AID 624417; further: potency means the concentration at half of the fitted maximal effect; on the % scale 0 is the no-effect control and ±100 the full control effect; nearly all actives have a fitted effect of over 55% in size
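Seeding at 200 cells/uL, 12 h culture, 24 hr compound treatment, then luciferase reagent and a luminescence read; cells are HEK293 stably expressing a constitutively active GLP-1R plus cAMP-responsive luciferase.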
Active calls of the source: *; u = inconclusive; x = no result shown. Shown are actives, neighbours in structure and some others; about 4.3% of the full set was active somewhere. Unless noted, the call rests on the fitted dose curve; in most records, active means well fitted curve in the direction sought with a large enough effect; inconclusive means small, poorly fitted or top-dose-only effect, or another doubt; inactive means no such curve, though single readings can be large; an effect the other way counts as inactive or inconclusive.

SMILES | D3 antag | D3 ag | GLP-1R agonist | GLP-1R inv ag
CC[C@@H](C(=O)O)[C@@H]1O[C@@H]([C@@H](C)[C@H](O)[C@H](C)C(=O)[C@H](CC)[C@H]2O[C@]3(C=C[C@@H](O)[C@]4(CC[C@@](C)([C@H]5CC[C@](O)(CC)[C@H](C)O5)O4)O3)[C@H](C)C[C@@H]2C)[C@@H](C)C[C@@H]1C | x | 54* | x | x
CC1=C(C(=O)OC2CCCC2)C(c2coc3ccccc3c2=O)C2=C(CC(C)(C)CC2=O)N1 (configuration not stated) | 4 | -15 | 15% | 2.5µM*
COc1cc(OC)c(Nc2nc3ccccc3c3nncn23)cc1Cl | x | -11 | x | 19%
NS(=O)(=O)c1cc(C(=O)NC2CCSc3ccccc32)ccc1Cl (configuration not stated) | 6 | 5 | 5% | 10%
O=C(Nc1ccccc1)Nc1ccc(-n2ccc(C(F)(F)F)n2)cc1 | 7 | 4 | 10% | 7.1µM*
CSc1ccc(CN(C)CCc2ccccn2)cc1 | -21 | -5 | 7% | -1%
C=CCNS(=O)(=O)c1ccc(OCC(=O)OCC)cc1 | -60* | 7 | -7% | 10%
C[C@H](NC(=O)c1ccccc1)C(=O)N1CCC2(CC1)NCCc1[nH]cnc12 | 5 | 1 | -2% | 4%
Cn1cnc([N+](=O)[O-])c1Sc1nc2ccccc2[nH]1 | -54* | -20 | -1% | u
Cc1ccc(C)c(N2CCN(c3ncccc3[N+](=O)[O-])CC2)c1 | -11 | 7 | 16% | u
COc1ccc(C(C[N+](=O)[O-])c2c(-c3ccccc3)cc3ccccn23)cc1 (configuration not stated) | -50* | -3 | 0% | u
CCCSS/C(CCO)=C(\C)N(C=O)Cc1cnc(C)nc1N | x | 0 | x | x
COc1ccc(C(=O)OCc2cc(=O)n3nc(-c4cccs4)sc3n2)cc1 | x | -3 | x | 18%
Cc1ccc(C2C=C(c3ccccc3)Nc3nc(NS(C)(=O)=O)nn32)cc1 (configuration not stated) | x | 5 | x | 11%
COc1cc(SSc2cc(OC)cc([N+](=O)[O-])c2N)c(N)c([N+](=O)[O-])c1 | -77* | -25 | 20% | u
COc1cccc(/C=C2\SC(=S)N(CCCC(=O)N3CCCCC3)C2=O)c1 | -5 | -4 | -4% | u
O=C(Nc1ccc(S(=O)(=O)N2CCCC2)cc1)Nc1ccc(F)cc1F | -4 | -2 | 8% | u
O=C(O)[C@H](Cc1ccccc1)NC(=O)C(c1ccccc1)(c1ccccc1)c1ccccc1 | 18 | 0 | -4% | 10µM*
N[C@@H](C(=O)N[C@H]1C(=O)N2C(C(=O)O)=C(Cl)CC[C@H]12)c1ccccc1 | x | x | -3% | x
CN(CC(=O)Nc1ccccc1Cl)S(=O)(=O)c1ccc(C(=O)N2CCOCC2)s1 | x | -6 | x | 10%
COc1ccc(C(O)c2nc(-c3ccccc3C)cs2)cc1 (configuration not stated) | -95* | -12 | 21% | -21%
CCS(=O)(=O)c1nc(S(=O)(=O)c2ccc(Cl)cc2)c(N2CCN(C)CC2)s1 | -75* | -20 | 1% | u
COc1ccc(NCc2ccccc2-c2nnc(-c3ccccc3)o2)cc1Cl | x | 6 | x | 0%
CCN1C(=O)[C@H]2[C@@H](c3ccc(-c4ccc5c(c4)OCO5)cc3)N[C@@](Cc3ccccc3)(C(=O)OC)[C@H]2C1=O | 42 | -18 | 12% | -25%
CCCCC(=O)Nc1ccc(C(=O)NNC(=O)CCc2ccccc2)cc1 | 10 | -4 | -1% | 8%
SMILES | D3 antag | D3 ag | GLP-1R agonist | GLP-1R inv ag
COc1ccccc1CNC(=O)Cn1cc2c(n1)-c1c(oc(C(=O)N3CCOCC3)c1C)CC2 | x | 5 | x | 1%
COc1ccccc1C(=O)C1CCCN(Cc2ccc3c(c2)OCCO3)C1 (configuration not stated) | -50* | -38 | 10% | -24%
O=C(CN1CCCC1)Nc1ccc(S(=O)(=O)N2CCCCC2)cc1 | 5 | -1 | 3% | -12%
O=C1CC(N2CCN(Cc3ccccc3)CC2)C(=O)N1 (configuration not stated) | 9 | 0 | 11% | 5%
O=C(NCC(c1ccco1)N1CCc2ccccc2C1)c1ccccc1 (configuration not stated) | -53* | -34 | -11% | u
O=[N+]([O-])c1ccc(N/N=C2\CC3CC=CC23)cc1 (configuration not stated) | -3 | -3 | 11% | 1.3µM*
